Experimental findings from PubChem BioAssay (NCATS) are described below.

Where “and” joins values, the source holds several entries; their conditions need not be identical. Equal entries are not always repeated. Results filed as inconclusive are left out. A number with no mark means an inactive call. Calls of active or inactive are those of the source. The call rests on the fitted dose curve; in most records, active means well fitted curve in the direction sought with a large enough effect; inconclusive means small, poorly fitted or top-dose-only effect, or another doubt; inactive means no such curve, though single readings can be large; an effect the other way counts as inactive or inconclusive.

The nature of assay [1]: Viability qHTS for spleen associated tyrosine kinase inhibitor (SYKi) drug resistant MV4-11 cells (AID 1963824). Further: nearly all actives have a fitted effect of over 35% in size. In short, it runs like this: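 SYK-inhibitor-resistant MV4-11 AML cells were seeded at 500 per well onto compound and cultured 72 hours (37 °C, 5% CO2). CellTiter-Glo was then added, and after 10 min at room temperature, luminescence gave viability.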
In general terms: qHTS replaces the single test concentration by a dilution series.

Assay [2] in a line: Cellular viability qHTS for adrenocortical cancer (ACC) cell line SW-13 (AID 1963989). Further: nearly all actives have a fitted effect of over 65% in size.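 On activity (max response): cells grown in serum-free medium with ITS supplement; on the % scale 0 is the no-effect control and ±100 the full control effect.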 To be noted: SW-13 ACC cells viability, CellTiter-Glo, 48 h; activity (max response): active compounds read low. The gist of the method: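 SW-13 cells in ITS-supplemented serum-free DMEM were plated overnight, then exposed for 48 h at 37C to compound titrations (up to 46 uM final). Viability was read by CellTiter-Glo luminescence; four-parameter logistic fits gave IC50 and efficacy.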

Assay [3] in a line: Cellular viability qHTS for adrenocortical cancer (ACC) cell line NCI-H295R (AID 1963990). Further: nearly all actives have a fitted effect of over 60% in size. The gist of the method:
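Luminescent ATP read-out (CellTiter-Glo, 20 min RT) after 48 h drug exposure of NCI-H295R cells; a titration up to 46 uM final. Data normalized to doxorubicin (100% inhibition) and DMSO (0%); 4-parameter fit gives IC50, max response.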
Potency means the concentration at half of the fitted maximal effect.

As to `COc1ccc(/C=C/C(=O)Nc2ccccc2C(=O)O)cc1OC`, the Potency entry in assay [1] and in assay [3] was “inactive” each time. Further, the activity (max response) in assay [2] is -0.0143%.
For the compound `N#Cc1ccnc(N2C(=O)CC[C@H]2C(=O)N(c2cncc(F)c2)C(C(=O)NC2CC(F)(F)C2)c2ccccc2Cl)c1` (some centres not stated), the Potency entry in assay [1] and in assay [3] was “inactive” each time. Further, the activity (max response) in assay [2] was 6.42%.
Regarding `Nc1ncnc2nc[nH]c12`, the Potency entry in assay [1] and in assay [3] was “inactive” in each case. Besides, in assay [2], the activity (max response) was 2.49%.
Take `O=C(CCN1CCN(CCO)CC1)N1c2ccccc2Sc2ccc(C(F)(F)F)cc21`: the Potency entry in assay [1] and in assay [3] was “inactive” in each case. In assay [2], the activity (max response) is -5.01%.
In the case of `NC[C@@](O)(c1ccc(Cl)cc1)c1ccc(-c2cn[nH]c2)cc1`, the Potency in assay [1] was 3.26 µM (active) and 6.61 µM (active); in assay [2] it was 12.6 µM (active); in assay [3], 10 µM (active).
`C[C@]12CCC(=O)C=C1[C@@H]1C[C@@H]1[C@H]1[C@@H]3[C@@H]4C[C@@H]4[C@@]4(CCC(=O)O4)[C@@]3(C)CC[C@@H]12`: the Potency in assay [1] was 21.1 µM (active) and 18.6 µM (active). Further, in assay [2], the activity (max response) was -8.86% and -13.4%. Moreover, the Potency entry in assay [3] was “inactive”.
Regarding `CCN(c1cc(-c2ccc(CN3CCOCC3)cc2)cc(C(=O)NCc2c(C)cc(C)[nH]c2=O)c1C)C1CCOCC1`, the Potency in assay [1] is 20.6 µM (active). Besides, the activity (max response) in assay [2] was -2.62%. Moreover, in assay [3], the Potency entry was “inactive”.
The matching figures for `O=C(NCC(=O)N1CCCC1)Nc1ccc2cnccc2c1`: 8.2 µM (active), -10.6% and “inactive”.
Turning to `C/C=C1\NC(=O)[C@H]2CSSCC/C=C\[C@H](CC(=O)N[C@H](C(C)C)C(=O)N2)OC(=O)[C@H](C(C)C)NC1=O`, the Potency was 0.0074 µM (active) in assay [1], 0.0126 µM (active) in assay [2] and 0.0631 µM (active) in assay [3].
In the case of `CCOC(=O)O[C@]1(C(=O)OCCl)CC[C@H]2[C@@H]3CCC4=CC(=O)C=C[C@]4(C)[C@H]3[C@@H](O)C[C@@]21C`, the Potency result in assay [1] and in assay [3] was “inactive” in each case. For the same compound, the activity (max response) in assay [2] is 8.33% and -8.79%.
`CC(C)=CCC/C(C)=C/CO`: the Potency entry in assay [1] and in assay [3] was “inactive” throughout. In addition, in assay [2], the activity (max response) is 10%.
For `Cc1cc2nc3ccc(=[N+](C)C)cc-3sc2cc1N`, the Potency in assay [1] was 1.68 µM (active); in assay [2], 4.61 µM (active); in assay [3], 5.8 µM (active).
As to `CC1(C)C(N(O)C(=O)Nc2ccc(Cl)cc2)N(c2ccc(Cl)cc2)C(=O)N1CC(=O)N/N=C/C=C/c1ccc([N+](=O)[O-])o1` (configuration not stated), the Potency was 2.63 µM (active) in assay [1], 25.1 µM (active) in assay [2] and 20 µM (active) in assay [3].
Take `CC(=O)CC/C=C(\C)CC/C=C(\C)CC/C=C(\C)CCC=C(C)C`: the Potency result in assay [1] and in assay [3] was “inactive” throughout. Also, the activity (max response) in assay [2] was 9.79%.
Take `O=C1c2ccccc2C(=O)C1c1ccc(Br)cc1`: the Potency result in assay [1] and in assay [3] was “inactive” throughout. For the same compound, the activity (max response) in assay [2] was 7.53%.
Turning to `CCCC(=O)O[C@]1(C(=O)CC)CC[C@H]2[C@@H]3CCC4=CC(=O)CC[C@]4(C)[C@H]3[C@@H](O)C[C@@]21C`, the Potency entry in assay [1] and in assay [3] was “inactive” in each case. Also, the activity (max response) in assay [2] was 0.342%.
Turning to `COc1ccc2[nH]c(C(=O)N3CCC(CC(C)(C)O)CC3)cc2c1`, the Potency in assay [1] was 18.6 µM (active). Further, the activity (max response) in assay [2] is -4.14%. In addition, the Potency result in assay [3] is “inactive”.
The matching figures for `COc1ccc(C(=O)c2ccccc2O)c(O)c1`: 9.44 µM (active), 11.3% and “inactive”.
As for `Cc1onc(-c2ccccc2)c1-c1ccc(S(N)(=O)=O)cc1`, the Potency in assay [1] is 14.8 µM (active). Besides, the activity (max response) in assay [2] is -10.6% and -23.5%. Besides, the Potency entry in assay [3] is “inactive”.
In the case of `O=C(CS(=O)Cc1ccco1)NC/C=C\COc1cc(CN2CCCCC2)ccn1` (configuration not stated), the Potency entry in assay [1] and in assay [3] was “inactive” each time. Besides, the activity (max response) in assay [2] was 2.9%.
Regarding `CCOC(=O)[C@H](CCc1ccccc1)N[C@H]1CCc2ccccc2N(CC(=O)O)C1=O`, the Potency in assay [1] was 16.6 µM (active). Moreover, the activity (max response) in assay [2] was -3.37%. In assay [3], the Potency result is “inactive”.
Regarding `CCOc1ccc2ccccc2c1C(=O)N[C@@H]1C(=O)N2[C@@H]1SC(C)(C)[C@@H]2C(=O)O`, the Potency result in assay [1] and in assay [3] was “inactive” throughout. Also, the activity (max response) in assay [2] is 2.64%.
`COc1cc(N)c(Cl)cc1C(=O)NC1CCN(CCCOc2ccc(F)cc2)CC1OC` (configuration not stated): the Potency in assay [1] was 23.7 µM (active). Also, the activity (max response) in assay [2] is -12.2%. The Potency entry in assay [3] was “inactive”.
The matching figures for `N=C(N)c1ccc2nc(-c3cc(CC(=O)N[C@@H](CC(=O)O)C(=O)O)cc(-c4cc(S(N)(=O)=O)ccc4O)c3O)[nH]c2c1`: “inactive”, 10.3% and “inactive”.
As to `COCCc1ccc(OCC(O)CNC(C)C)cc1` (configuration not stated), the Potency result in assay [1] and in assay [3] was “inactive” each time. Also, the activity (max response) in assay [2] is -3.54%.
With `Nc1nc(N)c2nc(-c3cccc(Cl)c3)c(N)nc2n1`, the values for the Potency in assay [1], in assay [2] and in assay [3] were 1.48 µM (active), 1.26 µM (active) and 1.12 µM (active), respectively.
Consider `CC(CSC(=O)c1ccccc1)C(=O)N1C[C@@H](Sc2ccccc2)C[C@H]1C(=O)O` (some centres not stated), for which the Potency result in assay [1] and in assay [3] was “inactive” in each case. Besides, the activity (max response) in assay [2] was -2.01%.
`CS(=O)(=O)Nc1ccc([N+](=O)[O-])cc1Oc1ccccc1`: in assay [1], the Potency is 14.8 µM (active). The activity (max response) in assay [2] is 9.34% and -1.91%. The Potency entry in assay [3] was “inactive”.
Regarding `Cc1ccccc1N1CCN(CCc2nnc3n2CCCC3)CC1`, the Potency result in assay [1] and in assay [3] was “inactive” throughout. Besides, the activity (max response) in assay [2] is 9.97%.
